Drawing on PubChem BioAssay AID1275 (Emory University Molecular Libraries Screening Center, 2008), this text covers percent of control, lower = inhibition for 1 compound.

Screen size: about 1,000 compounds; about 160 (16%) were called active. No rule for the calls is given here. Some of the results follow.

Sequence of Neutrophil cytosol factor 1 (Homo sapiens) (P14598 whole entry, looked up): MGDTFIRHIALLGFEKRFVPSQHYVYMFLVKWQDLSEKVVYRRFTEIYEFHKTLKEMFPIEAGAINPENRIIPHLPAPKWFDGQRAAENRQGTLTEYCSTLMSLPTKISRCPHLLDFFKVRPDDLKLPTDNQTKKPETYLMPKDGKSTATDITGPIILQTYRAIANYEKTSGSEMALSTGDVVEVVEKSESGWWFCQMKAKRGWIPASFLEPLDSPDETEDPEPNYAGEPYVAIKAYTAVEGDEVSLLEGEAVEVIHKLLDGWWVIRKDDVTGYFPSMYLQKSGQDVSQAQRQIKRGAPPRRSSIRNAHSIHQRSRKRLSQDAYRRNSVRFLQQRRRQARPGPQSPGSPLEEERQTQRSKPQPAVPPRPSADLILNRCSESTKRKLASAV

The assay addresses Neutrophil cytosol factor 1 (Homo sapiens) (UniProt P14598). Description: blockers of ligand binding to p47phox – biochemical, NADPH oxidase regulatory subunit, fluorescence polarization, dose response (AID 1275). As to conditions: at 12.5 µM. (In general: Fluorescence polarisation rises when a labelled molecule tumbles more slowly, as on binding a larger partner.)
As to `O=C1NC(=O)N(Cc2ccc(F)cc2)C(=O)/C1=C\c1ccc(N2CCCC2)cc1`, the percent of control, lower = inhibition was -40.7 (active).
